Activity calls are given as the source filed them. The rule behind the calls is not given here.

Pantothenate synthetase (Mycobacterium tuberculosis (strain ATCC 25618 / H37Rv)), sequence (P9WIL5 whole entry, looked up): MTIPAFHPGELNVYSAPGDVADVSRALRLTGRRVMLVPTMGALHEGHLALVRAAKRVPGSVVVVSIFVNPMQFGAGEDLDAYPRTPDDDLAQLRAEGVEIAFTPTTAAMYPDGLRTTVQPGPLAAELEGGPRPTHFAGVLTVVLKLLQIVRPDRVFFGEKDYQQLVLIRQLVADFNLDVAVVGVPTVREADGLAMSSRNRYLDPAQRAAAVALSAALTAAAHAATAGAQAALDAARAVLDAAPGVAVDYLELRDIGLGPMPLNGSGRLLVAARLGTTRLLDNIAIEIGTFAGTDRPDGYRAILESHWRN

This test addresses Pantothenate synthetase (Mycobacterium tuberculosis (strain ATCC 25618 / H37Rv)) (UniProt P9WIL5). Briefly: Recombinant Mtb pantothenate synthetase (PanC) inhibitors, coupled enzyme, confirmatory (AID 375).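 Note: 0% = full reaction with vehicle and 100% = no enzyme background.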 As to conditions: coupled enzyme assay; at 10 µM, hits give high values.
A word on the inhibition: it is the drop in the measured response relative to a control, in per cent. With `COc1ccc(C(=O)CSc2nnc(CNc3ccc(C)cc3C)o2)cc1`, the inhibition was 2% (inactive).
Take `CC(=O)Nc1cccc(-c2nnc(-c3ccccc3)o2)c1`: the inhibition is 4% (inactive).
In the case of `CCOC(=O)c1ccc(NC(=O)N2CCN(CCc3ccccc3)CC2)cc1`, the inhibition was 0% (inactive).
As to `COc1cccc(OC)c1C(=O)N1CCOCC1`, the inhibition is 12% (inactive).
Regarding `CCc1nn(CC(=O)NCCCN2CCc3ccccc3C2)c(=O)c2cc3sccc3n12`, the inhibition is 8% (inactive).
Regarding `O=C(c1cccc(C(=O)N2CCN(c3ccc(F)cc3)CC2)c1)N1CCN(c2ccc(F)cc2)CC1`, the inhibition is 10% (inactive).
As for `COc1ccc(CCN2CC(O)=C(c3nc4ccccc4c(=O)[nH]3)C2=N)cc1OC`, the inhibition was 0% (inactive).
In the case of `Cc1ccc(NS(=O)(=O)c2cn(C)cn2)cc1`, the inhibition is 5% (inactive).
`O=C(O)C1CC=CCC1C(=O)Nc1cc(Cl)ccc1Cl` (stereo unspecified): the inhibition is 1% (inactive).
Regarding `COc1ccccc1S(=O)(=O)Cc1ccc(C(=O)N2CCN(c3ccccn3)CC2)o1`, the inhibition is 0% (inactive).
As for `O=C(OC1CCOC1=O)c1ccc(S(=O)(=O)N2CCCCCC2)cc1` (stereo unspecified), the inhibition is 0% (inactive).
As to `CCCCN(C)C(=O)c1cn(C)c2ccc(S(=O)(=O)N(C)C)cc2c1=O`, the inhibition is 0% (inactive).
With `O=C(Nc1ccccc1C(=O)N1CCOCC1)C1CCC(=O)N1C1CCCC1` (stereo unspecified), the inhibition was 1% (inactive).
`CC1(C(=O)CSc2nc3ccccc3s2)CCC(=O)O1` (stereo unspecified): the inhibition was 0% (inactive).
For the compound `COc1cc(OC)c2c(c1)OC(c1ccc(OC)c(OC)c1)C(O)C2=O` (stereo unspecified), the inhibition is 1% (inactive).
In the case of `COc1cc(OC)cc(C(=O)NCc2n[nH]c(=S)n2-c2ccccc2OC)c1`, the inhibition is 0% (inactive).

These data come from PubChem BioAssay.
